Reference: PubChem BioAssay AID1159580 (chemical genetic matrix, 2015)
Values joined by “and” are separate entries in the source; they are usually repeats but may differ in a detail not shown here. Equal entries are not always repeated. Among all 5,500 compounds or so, about 2,000 (36%) were called active. About 18% were inconclusive and are not listed. Rule as the data show it: active = normalized growth mostly below about 0.91 (no sharp cut-off); inconclusive = no clear call, values can overlap the other calls; inactive = mostly above about 0.92. The list shows a part of the results.

Assay: chemical genetic growth profiling, strain panel (AID 1159580);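 also: tested at 20 µM; growth read once vehicle control cultures reached saturation at 30 °C; 1 = growth at the plate median or of vehicle wells; lower values mean less growth of the strain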
Settings: growth OD

Measured: normalized growth

Nc1ccc(C(=O)O)c(O)c1
inactive: S. cerevisiae deletion strains, locus YKL009W, strain mrt4, stronger effect = lower value 1 | S. cerevisiae deletion strains, locus YKL068W, stronger effect = lower value 0.999 | S. cerevisiae deletion strains, locus YKL085W, strain MDH1 (second series), stronger effect = lower value 0.995 | S. cerevisiae deletion strains, locus YKL085W, strain MDH1, stronger effect = lower value 0.995 | S. cerevisiae deletion strains, locus YKL160W, strain elf1, stronger effect = lower value 0.947 | S. cerevisiae deletion strains, locus YKL190W, strain CNB1, stronger effect = lower value 1.01 | S. cerevisiae deletion strains, locus YKR001C, strain vps1, stronger effect = lower value 0.992 | S. cerevisiae deletion strains, locus YKR026C, strain gcn3, stronger effect = lower value 0.994 | S. cerevisiae deletion strains, locus YKR091W, strain srl3, stronger effect = lower value 0.989 | S. cerevisiae deletion strains, locus YLL001W, strain dnm1, stronger effect = lower value 0.924 | S. cerevisiae deletion strains, locus YLL026W, stronger effect = lower value 1 | S. cerevisiae deletion strains, locus YLL041C, strain sdh2, stronger effect = lower value 0.992 | S. cerevisiae deletion strains, locus YLR027C, strain aat2, stronger effect = lower value 1 | S. cerevisiae deletion strains, locus YLR039C, strain RIC1, stronger effect = lower value 1.02 | S. cerevisiae deletion strains, locus YLR058C, strain SHM2, stronger effect = lower value 1.01 | S. cerevisiae deletion strains, locus YLR102C, strain apc9, stronger effect = lower value 0.998 | S. cerevisiae deletion strains, locus YLR113W, strain HOG1, stronger effect = lower value 1.03 and 1.02 | S. cerevisiae deletion strains, locus YLR221C, strain rsa3, stronger effect = lower value 0.968 | S. cerevisiae deletion strains, locus YLR258W, strain gsy2, stronger effect = lower value 1.01 | S. cerevisiae deletion strains, locus YLR262C, strain YPT6 (second series), stronger effect = lower value 0.961 | S. cerevisiae deletion strains, locus YLR262C, strain YPT6, stronger effect = lower value 1.06 | S. cerevisiae deletion strains, locus YLR268W, strain sec22, stronger effect = lower value 0.99 | S. cerevisiae deletion strains, locus YLR320W, strain mms22, stronger effect = lower value 0.954 | S. cerevisiae deletion strains, locus YLR330W, strain CHS5, stronger effect = lower value 1.01 | S. cerevisiae deletion strains, locus YLR342W, strain FKS1 (second series), stronger effect = lower value 1.04 | S. cerevisiae deletion strains, locus YLR342W, strain FKS1, stronger effect = lower value 0.997 | S. cerevisiae deletion strains, locus YLR357W, strain rsc2, stronger effect = lower value 0.955 | S. cerevisiae deletion strains, locus YLR370C, strain arc18, stronger effect = lower value 0.995 | S. cerevisiae deletion strains, locus YLR371W, strain rom2, stronger effect = lower value 0.997 | S. cerevisiae deletion strains, locus YLR384C, strain iki3, stronger effect = lower value 0.994 | S. cerevisiae deletion strains, locus YLR418C, strain cdc73, stronger effect = lower value 0.996 | S. cerevisiae deletion strains, locus YML016C, strain PPZ1, stronger effect = lower value 1.01 | S. cerevisiae deletion strains, locus YML032C, strain rad52, stronger effect = lower value 1 | S. cerevisiae deletion strains, locus YML120C, strain ndi1, stronger effect = lower value 0.978 | S. cerevisiae deletion strains, locus YML124C, strain tub3, stronger effect = lower value 0.996 | S. cerevisiae deletion strains, locus YMR058W, strain fet3, stronger effect = lower value 0.995 | S. cerevisiae deletion strains, locus YMR078C, strain ctf18, stronger effect = lower value 1 | S. cerevisiae deletion strains, locus YMR125W, strain sto1, stronger effect = lower value 0.945 | S. cerevisiae deletion strains, locus YMR129W, stronger effect = lower value 0.999 | S. cerevisiae deletion strains, locus YMR205C, strain PFK2, stronger effect = lower value 0.939 | S. cerevisiae deletion strains, locus YMR223W, strain ubp8, stronger effect = lower value 1 | S. cerevisiae deletion strains, locus YMR231W, strain pep5, stronger effect = lower value 0.985 | S. cerevisiae deletion strains, locus YMR263W, strain SAP30, stronger effect = lower value 1 | S. cerevisiae deletion strains, locus YMR307W, strain GAS1, stronger effect = lower value 0.991 | S. cerevisiae deletion strains, locus YNL067W, strain RPL9B, stronger effect = lower value 1.01 | S. cerevisiae deletion strains, locus YNL071W, strain lat1, stronger effect = lower value 0.986 | S. cerevisiae deletion strains, locus YNL153C, strain GIM3, stronger effect = lower value 0.998 | S. cerevisiae deletion strains, locus YNL183C, strain NPR1, stronger effect = lower value 0.959 and 0.981 | S. cerevisiae deletion strains, locus YNL209W, strain ssb2, stronger effect = lower value 0.997 | S. cerevisiae deletion strains, locus YNL233W, strain BNI4, stronger effect = lower value 0.998 | S. cerevisiae deletion strains, locus YNL248C, strain rpa49, stronger effect = lower value 0.967 | S. cerevisiae deletion strains, locus YNL250W, strain rad50, stronger effect = lower value 1 | S. cerevisiae deletion strains, locus YNL271C, strain bni1, stronger effect = lower value 0.985 | S. cerevisiae deletion strains, locus YNL298W, strain CLA4, stronger effect = lower value 0.989 | S. cerevisiae deletion strains, locus YNL307C, strain MCK1, stronger effect = lower value 1 | S. cerevisiae deletion strains, locus YNL322C, strain KRE1 (second series), stronger effect = lower value 0.977 | S. cerevisiae deletion strains, locus YNL322C, strain KRE1, stronger effect = lower value 1.01 | S. cerevisiae deletion strains, locus YNR049C, strain mso1, stronger effect = lower value 0.994 | S. cerevisiae deletion strains, locus YNR052C, strain pop2, stronger effect = lower value 0.998 | S. cerevisiae deletion strains, locus YOL006C, strain TOP1, stronger effect = lower value 1.04 | S. cerevisiae deletion strains, locus YOL012C, strain htz1 0.886 | S. cerevisiae deletion strains, locus YOL147C, strain pex11, stronger effect = lower value 0.999 | S. cerevisiae deletion strains, locus YOR001W, strain rrp6, stronger effect = lower value 1.04 | S. cerevisiae deletion strains, locus YOR061W, strain CKA2, stronger effect = lower value 1.01 | S. cerevisiae deletion strains, locus YOR069W, strain VPS5, stronger effect = lower value 1.01 | S. cerevisiae deletion strains, locus YOR070C, strain gyp1, stronger effect = lower value 0.995 | S. cerevisiae deletion strains, locus YOR080W, strain dia2, stronger effect = lower value 1 | S. cerevisiae deletion strains, locus YOR083W, strain WHI5, stronger effect = lower value 0.945 | S. cerevisiae deletion strains, locus YOR106W, strain vam3, stronger effect = lower value 0.999 | S. cerevisiae deletion strains, locus YOR136W, strain idh2, stronger effect = lower value 0.992 | S. cerevisiae deletion strains, locus YOR144C, strain elg1, stronger effect = lower value 0.996 | S. cerevisiae deletion strains, locus YOR184W, strain ser1, stronger effect = lower value 0.997 | S. cerevisiae deletion strains, locus YOR231W, strain MKK1, stronger effect = lower value 1.01 and 1.04 | S. cerevisiae deletion strains, locus YOR265W, strain rbl2, stronger effect = lower value 0.997 | S. cerevisiae deletion strains, locus YOR270C, strain vph1, stronger effect = lower value 0.987 | S. cerevisiae deletion strains, locus YOR290C, strain snf2, stronger effect = lower value 0.963 | S. cerevisiae deletion strains, locus YOR316C, strain cot1, stronger effect = lower value 0.997 | S. cerevisiae deletion strains, locus YPL051W, strain arl3, stronger effect = lower value 0.979 | S. cerevisiae deletion strains, locus YPL055C, strain LGE1, stronger effect = lower value 1.01 | S. cerevisiae deletion strains, locus YPL078C, strain atp4, stronger effect = lower value 0.946 | S. cerevisiae deletion strains, locus YPL106C, strain sse1, stronger effect = lower value 0.968 | S. cerevisiae deletion strains, locus YPL240C, strain hsp82, stronger effect = lower value 0.991 | S. cerevisiae deletion strains, locus YPL241C, strain CIN2, stronger effect = lower value 1.01 | S. cerevisiae deletion strains, locus YPL256C, strain CLN2, stronger effect = lower value 1.03 and 1.04 | S. cerevisiae deletion strains, locus YPR119W, strain clb2, stronger effect = lower value 0.998 | S. cerevisiae deletion strains, locus YPR141C, strain kar3, stronger effect = lower value 0.999 | S. cerevisiae deletion strains, locus YPR163C, strain tif3, stronger effect = lower value 0.99 | S. cerevisiae deletion strains, locus YPR167C, strain met16, stronger effect = lower value 1.01 | S. cerevisiae deletion strains, strain wtn01, stronger effect = lower value 0.984 | S. cerevisiae strains, strain wild type, stronger effect = lower value 1.01
